High-throughput results: PubChem BioAssay, National Center for Advancing Translational Sciences (NCATS)
Shown are actives, neighbours in structure and some others; about 17% of the full set was active somewhere.
ATXN2 expr inh: ATXN2 expression inhibition; HEK-293 ATXN2-luciferase reporter, luminescence, 24 h; Potency, µM (top dose mostly 57 µM), inactives show top-dose activity change, negative = inhibition, hits mostly inhibitors; 360,000 compounds, 0.72% hits; note: % is set by controls: 0 for no effect and ±100 for the full control effect; nearly all actives have a fitted effect of over 55% in size
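ATXN2-luciferase reporter cells (luciferase flanked by upstream and downstream ATXN2 gene portions) were treated 24 h at 37 °C with compounds at up to 57 uM. SteadyGlo luminescence gave expression; GF-AFC fluorescence gave viability.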
DT40 TDP1 CPT: DT40-hTDP1 cell growth loss with CPT | chicken DT40 Tdp1-/-;hTDP1 cells + 20 nM CPT, ATP luminescence, 48 h | Potency, µM (series often up to 46.2 µM), inactives show at the top dose activity change, negative = growth inhibition, hits mostly inhibitors | 420,000 compounds, 12% hits; note: % is set by controls: 0 for no effect and ±100 for the full control effect; nearly all actives have a fitted effect of over 55% in size
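Chicken DT40 Tdp1-/- cells stably complemented with human TDP1 were seeded at 400 cells/well in medium containing 20 nM camptothecin, exposed to pin-transferred compounds, and grown at 37 °C for at least 48 hr. Viability was read as ATP luminescence.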
TDP1 cell noCPT: qHTS for Inhibitors of human tyrosyl-DNA phosphodiesterase 1 (TDP1): qHTS in cells in absence of CPT; Potency, µM (top dose mostly 46.2 µM), without a hit: at the top dose activity change, negative = growth inhibition, actives largely listed as inhibitors; DT40 Tdp1-/- hTDP1 cells, no CPT, ATP luminescence, 48 h; 420,000 compounds, 15% hits; note: % is set by controls: 0 for no effect and ±100 for the full control effect; nearly all actives have a fitted effect of over 55% in size
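Chicken DT40 Tdp1-/- cells complemented with human TDP1, screened without camptothecin (DMSO vehicle only), 400 cells/well. Compounds pin-transferred, cells incubated at 37 °C for at least 48 hr. Growth read as ATP-dependent luminescence (CellTiter-Glo, 30 min at RT).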
ATXN viability: viability counter-screen for ATXN expression inhibitors. S2 cells (HEK-293 line with an ATXN2-luciferase reporter) viability, CellTiter-Fluor protease fluorescence, 24 h. Potency, µM (titrated, usually from 56.7 µM), actives largely listed as cytotoxic. 400,000 compounds, 0.49% hits. AID 651635; note: nearly all actives have a fitted effect of over 40% in size
HepG2 viability: counter-screen for TGF-b inhibitors: cytotoxicity in HepG2 cells. HepG2 CAGA-GFP viability, ATP luminescence, 18 h. Potency, µM (series often up to 46.1 µM), without a hit: top-dose activity change, negative = cytotoxicity, hits mostly cytotoxic. 410,000 compounds, 0.76% hits. AID 588856
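HepG2 CAGA-GFP cells (1000/well, DMEM with 1% FBS) received compound, then TGF-beta at 500 pg/mL final, and were incubated 18 hours at 37 degrees C. Viability was read by CellTiter-Glo luminescence. Media-only wells were set as complete cell-killing and DMSO as no toxicity.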
TGFb inhibitor: blocks TGF-b signaling; HepG2 CAGA-GFP TGF-b/SMAD3 reporter, GFP fluorescence, 18 h; TGF-beta stimulated, 500 pg/mL final; Potency, µM (doses to about 46.1 µM), for inactives: at the highest dose activity, negative = inhibition, actives largely listed as inhibitors; 410,000 compounds, 1.2% hits; AID 588855; note: % is set by controls: 0 for no effect and ±100 for the full control effect; nearly all actives have a fitted effect of over 65% in size
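HEPG2 CAGA-GFP reporter cells (1000/well, DMEM with 1% FBS) received compounds, then recombinant TGF-beta at 500 pg/mL final for 18 hours at 37 degrees C. Per-cell GFP summed per well was normalised to unstimulated and stimulated DMSO controls before curve fitting.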
An asterisk follows results filed as active; i = inactive; ? = inconclusive; . = no result given. Calls come from the whole dose curve; as a rule, active = well fitted curve in the direction sought with a large enough effect; inconclusive = small, poorly fitted or top-dose-only effect, or another doubt; inactive = no such curve, though single readings can be large; an effect the other way counts as inactive or inconclusive. Potency is the fitted concentration of half-maximal effect.

SMILES	ATXN2 expr inh	DT40 TDP1 CPT	TDP1 cell noCPT	ATXN viability	HepG2 viability	TGFb inhibitor
C[C@H](CO)N1C[C@H](C)[C@@H](CN(C)C(=O)Nc2ccc3c(c2)OCO3)Oc2ccc(NS(=O)(=O)c3ccc(F)cc3)cc2C1=O	9%	8%	13%	i	-1%	22%
COc1ccc(S(=O)(=O)NCC2CCCO2)cc1C(=O)O (stereo not given)	0%	37%	1%	i	-10%	-1%
Cc1cc(C)c2oc(C(=O)Nc3ccc(S(=O)(=O)N4CCC(C)CC4)cc3)cc(=O)c2c1	2%	10µM*	7.3µM*	i	-33%	4%
Cc1ccc(NC(=O)c2nc[nH]c2C(=O)NCCCCNC(=O)c2[nH]cnc2C(=O)Nc2ccc(C)cc2)cc1	-5%	?	8.2µM*	?	7%	-6%
CC(C)(C)n1nc2c(c1NC(=O)Cc1cccc3ccccc13)CS(=O)(=O)C2	-16%	2%	-3%	i	-37%	-4%
O=C(O)c1ccccc1CSc1nnc2c(n1)[nH]c1ccccc12	2%	-1%	2%	i	1%	6%
O=C(Cn1nc(Cc2ccncc2)c2ccccc2c1=O)Nc1cccc(C(F)(F)F)c1	.	?	23µM*	.	-25%	?
COc1ccc(Nc2cc(C(=O)NCCCN(C)Cc3ccccc3)c3ccccc3n2)c(OC)c1	?	15µM*	13µM*	.	-58%	?
COc1cccc(C2C(C#N)=C(C)NC3=C2C(=O)CC(C)(C)C3)c1 (stereo not given)	5%	-4%	?	i	-13%	-1%
COc1cccc(C(=O)NCC(=O)N/N=C/c2cn[nH]c2-c2ccccc2)c1	-13%	5%	-29%	i	-15%	-3%
CSc1ncc(Cl)c(C(=O)NCc2ccc(C)cc2)n1	6%	-29%	?	i	-21%	-4%
COc1cccc(OCc2nc3ccccc3c(=O)n2N)c1	25%	?	-12%	i	-26%	?
C=CCN1C(=NC(=O)CC)SC2CS(=O)(=O)CC21 (stereo not given)	7%	-28%	1%	i	8%	20%
O=C1c2ccccc2C(=O)c2c1ccc(C(=O)N1CCCCC1)c2NCCO	-14%	?	?	?	9%	?
COC(=O)c1[nH]c2ccccc2c1NC(=O)CN1CCCCCC1	-6%	?	?	i	-30%	17%
CC(C)(C)c1ccc(C(=O)C2CCCN(C(=O)c3ccccn3)C2)cc1 (stereo not given)	-24%	9.2µM*	?	i	-30%	?
CCOC(=O)c1ccc(NC(=O)CCc2nc3cccnc3n2Cc2cccs2)cc1	-15%	?	18µM*	i	-42%	?
CCOC(=O)c1cocc1C(=O)O	-6%	-19%	2%	i	1.6µM*	?
CC(C)(CNC(=O)c1cccc(S(=O)(=O)Nc2ccc(SC(F)F)cc2)c1)N1CCOCC1	-29%	?	0%	i	-15%	1%
CCCCC(=O)Nc1ccc(C(=O)NNC(=S)NC(=O)c2ccco2)cc1	.	13µM*	23µM*	i	-1%	-24%
Cc1cc(C)c2c(CCl)cc(=O)oc2c1	42%	0.92µM*	0.92µM*	?	-37%	?
CN(C)C(=O)CCc1ccc2c3c([nH]c2c1)[C@]1(C)[C@@H](C(=O)N2CCOCC2)C[C@H](CC(=O)NCc2ccco2)C(=O)N1CC3	1%	-11%	-13%	i	0%	-2%
CC1CCN(C(=O)c2cc(-c3cccc(Cl)c3)on2)CC1	46%	?	?	i	-22%	-3%
Cc1ccc(C)c(N2CCN(C(=O)CCS(=O)(=O)c3ccc4c(c3)NC(=O)C(C)S4)CC2)c1 (stereo not given)	.	23µM*	15µM*	i	-22%	?
COC(=O)c1sccc1S(=O)(=O)N(CC(=O)NCc1ccc(C)cc1)c1ccc(C)cc1	4%	23µM*	?	?	-15%	-45%
SMILES	ATXN2 expr inh	DT40 TDP1 CPT	TDP1 cell noCPT	ATXN viability	HepG2 viability	TGFb inhibitor
O=C1c2ccccc2NC(c2cc(Br)c3c(c2)OCO3)N1Cc1ccco1 (stereo not given)	.	?	18µM*	.	-6%	?
Cc1ccc(Nc2nc3c(S(=O)(=O)c4ccccc4)nnn3c3ccsc23)c(C)c1	.	?	?	.	-12%	21%
COC(=O)C1=C(O)C(C(=O)OC)C(c2ccc(C)cc2)C(C#N)(C#N)C1c1ccc(C)cc1 (stereo not given)	-36%	5.2µM*	4.1µM*	i	-2%	-7%
O=C(/C=C/c1ccccc1Cl)NC1CCS(=O)(=O)C1 (stereo not given)	12%	21µM*	18µM*	i	-3%	-7%
O=C(COC(=O)c1ccccc1-c1nc2ccccc2s1)NC1CCS(=O)(=O)C1 (stereo not given)	-2%	-1%	?	i	12%	-9%
CCc1ccccc1NC(=O)CSc1nc2ccccc2nc1N1CCOCC1	16%	0%	?	i	-20%	0%
Cc1ccc2nc(-c3ccccc3)nn2c1	3.2µM*	6%	?	i	-27%	25%
Cc1nn2c(-c3ccccc3)nnc2c2ccccc12	47%	-13%	-15%	i	-30%	?
COc1ccc(S(=O)(=O)NCCc2c(C)nn(C)c2Oc2ccccc2)cc1	12%	?	23µM*	i	-25%	?
COc1ccc(S(=O)(=O)Nc2ccc(Nc3ccccc3)cc2)cc1	.	21µM*	?	?	-40%	?
CN(CC1CCCN(CCc2ccc(F)cc2)C1)C(=O)CCC(N)=O (stereo not given)	-14%	-15%	-16%	?	2%	-6%
COc1ccc(N=c2oc3c(OC)cccc3cc2C(=O)NCc2ccco2)cc1OC	-2%	12µM*	7.3µM*	i	1%	13%
Cc1ccc(Cn2c(C(=O)O)c(CNCCc3ccco3)c3ccc(C)cc32)cc1	5%	-23%	-18%	.	-20%	-2%
CN(C)c1ccc(/C=C/c2ccnc3c2ccc2c(/C=C/c4ccc(N(C)C)cc4)ccnc23)cc1	.	-14%	0%	.	1%	-21%
COCCNc1nc(-c2ccc(C(=O)N(C)C)cc2)nc2ccccc12	.	-17%	-29%	.	.	.
